The text below walks through data of PubChem BioAssay (NCI).

Common to all, as to test: NCI-60 one-dose screen, 48 h (100 = growth as untreated, 0 = no growth, -100 = all killed)
Common to all, as to conditions: 10 µM unless noted

The test system of assay [1] is DU-145 prostate.
Assay [2] concerns K-562 leukemia.
In assay [3] the test system is MALME-3M melanoma.
Assay [4] relates to MDA-MB-231 breast.
Assay [5] concerns RXF 393 renal.
Assay [6] has as its system SF-268 CNS.
For assay [7], the system named is SF-295 CNS.
Assay [8] deals with SF-539 CNS.
The test system of assay [9] is M14 melanoma.

About 83,000 compounds went through this panel and 20% of them were active in at least one assay; those are over-represented in the sample as a whole.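 The test compound was applied at a single concentration to cells in 96-well plates for 48 hours, and percent growth was recorded.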 Unmarked numbers belong to inactive results. The source made the active and inactive calls. How the source made its calls: active means growth percent below 10; inactive means the rest.

As for `CCCCCCCN(CCCCCCC)C(=N)c1ccc(OC)c2ccccc12`, the growth was -96.4% (active) in assay [1]; -47.9% (active) in assay [2]; -72% (active) in [3]; -77.2% (active) in assay [4]; -94.5% (active) in assay [5]; -91% (active) in [6]. For the same molecule, the growth was -89.9% (active) in [7], -88% (active) in assay [8] and -85.9% (active) in assay [9].

For `CC(C)CCC[C@@H](C)[C@H]1CC[C@H]2[C@@H]3CC[C@H]4C/C(=N/O)CC[C@]4(C)[C@H]3CC[C@]12C`, the growth in assay [1] is 116%; in assay [2], 91.2%; in assay [3] it was 104%; in assay [4], 98.8%; in assay [5], 102%; in assay [6] it was 110%. Also, the growth was 101% in [7], 109% in assay [8] and 104% in [9].

On to `C=CCOc1ccc(/C(O)=C2\C(=O)C(=O)N(c3nccs3)C2c2ccccc2F)cc1` (stereo not given), for which the growth is 114% in [1]; 109% in [2]; 92.1% in assay [3]; 112% in assay [4]; -20.5% (active) in [5]; 116% in assay [6]. Besides, the growth is 85.1% in assay [7], 125% in assay [8] and 82.7% in assay [9].

`CC(Cc1nnc(SCC(=O)Nc2ccc(I)cc2)n1N)c1ccccc1` (stereo not given): the growth is 94.5% in assay [1]; 87.1% in assay [2]; 108% in assay [3]; 81.8% in [4]; 53.7% in [5]; 102% in [6]. Also, the growth in [7] is 127%; in assay [8], 94.3%; in assay [9] it was 95.3%.

Take `COc1ccc2c(c1)C=CC(C#N)N2C(=O)c1ccccc1` (stereo not given): the growth is 3.08% (active) in [1]; 7.66% (active) in assay [2]; 66.8% in assay [3]; 25.4% in assay [4]; 30.4% in assay [5]; 34% in assay [6]. For the same molecule, the growth in [7] is -1.96% (active); in assay [8] it was -21.2% (active); in [9] it was 15.9%.

Regarding `Cc1ccc2c(c1)ncn2-c1ncnc2c1CC(C)c1ccccc1N2C` (stereo not given), the growth in assay [1] was 11.8%; in assay [2] it was 7.17% (active); in assay [3] it was 49.3%; in assay [4], 26.9%; in assay [5], 72%; in [6], 19.9%. Also, the figures for the growth in [7], in assay [8] and in [9] were 13.3%, 4.79% (active) and 19.7%, respectively.

For `Cc1cc2c(C(C)C)c(O)c(O)c(C=NCCCCCCC(=O)O)c2c(O)c1-c1c(C)cc2c(C(C)C)c(O)c(O)c(C=NCCCCCCC(=O)O)c2c1O`, the growth in assay [1] is 51.3%; in assay [2], 12.6%; in assay [3] it was 62.8%; in assay [4], 39.2%; in assay [5], 34.2%; in [6] it was 36.2%. Also, the growth in [7] is 11.9%; in [8], 23.1%; in assay [9] it was 37%.

As to `Cc1cc(C(=O)O)c(N)c(C)n1`, the growth in assay [1] was 110%; in [2] it was 104%; in [3] it was 109%; in assay [4] it was 106%; in assay [5], 121%; in assay [6], 104%. Besides, the growth in assay [7] is 111%; in assay [8], 102%; in assay [9], 102%.

In the case of `CC(=O)Oc1cccc(OC(C)=O)c1OC(C)=O`, the growth in [1] was 108%; in [2], 100%; in assay [3], 97.6%; in assay [4], 98.9%; in assay [5], 99.5%; in assay [6], 105%. The values for the growth in assay [7], in assay [8] and in [9] were 99.2%, 99.5% and 95.3%, respectively.

For `Cc1ccc2c(c1)C(C)Cc1c(ncnc1-n1cnc3ccccc31)N2C` (stereo not given), the growth in [1] was 8.43% (active); in [2], 6.64% (active); in assay [3], 65.6%; in [4], 25.1%; in assay [5], 21.5%; in assay [6], 34.1%. In addition, the growth in [7] was -11.4% (active); in assay [8] it was -33.1% (active); in [9], 18.1%.

Regarding `CN(C)CCCNC(=O)C(c1ccccc1)c1ccccc1`, the growth was 115% in assay [1]; 95.2% in [2]; 104% in assay [3]; 102% in assay [4]; 116% in assay [5]; 107% in assay [6]. In addition, the figures for the growth in assay [7], in [8] and in assay [9] were 102%, 99.4% and 101%, respectively.

Consider `COc1cc(-n2nc(C(=O)Nc3ccc(C(=O)O)cc3)nc2-c2ccccc2)cc(OC)c1OC`, for which the growth in assay [1] was 70.6%; in assay [2] it was 100%; in [3], 94.2%; in assay [4] it was 99%; in assay [5], 106%; in assay [6], 92%. In addition, the values for the growth in assay [7], in assay [8] and in assay [9] were 103%, 106% and 100%, respectively.

On to `O=S(=O)(NCCCNc1cc(-c2cn(-c3ccccc3)nc2-c2cccc(O)c2)ccn1)c1ccc(Cl)cc1`, for which the growth is 39.9% in assay [1]; -8.45% (active) in assay [2]; -19.3% (active) in assay [3]; -17.3% (active) in assay [4]; 14.9% in assay [5]; 30.6% in assay [6]. Moreover, the growth in assay [7] was -47.9% (active); in assay [8], 21.6%; in [9], 8.6% (active).

For the molecule `O=C1CCCCN1CCCCC#Cc1ccccc1C#Cc1ccccn1`, the growth in [1] is 109%; in [2], 93.6%; in assay [3], 100%; in assay [4], 102%; in assay [5], 56.6%; in assay [6] it was 107%. Moreover, the growth in assay [7] is 109%; in assay [8], 103%; in [9] it was 112%.

Turning to `O=C1CCC(=O)N1Cc1ccccc1`, the growth in assay [1] is 105%; in assay [2] it was 108%; in [3] it was 110%; in assay [4] it was 98%; in [5] it was 87%; in assay [6], 94.7%. Further, the growth in [7] is 102%; in [8] it was 105%; in [9], 94.7%.
